The target of the first experiment is T1, ELK4 (Homo sapiens, UniProt P28324-2 1-405).
T1 sequence: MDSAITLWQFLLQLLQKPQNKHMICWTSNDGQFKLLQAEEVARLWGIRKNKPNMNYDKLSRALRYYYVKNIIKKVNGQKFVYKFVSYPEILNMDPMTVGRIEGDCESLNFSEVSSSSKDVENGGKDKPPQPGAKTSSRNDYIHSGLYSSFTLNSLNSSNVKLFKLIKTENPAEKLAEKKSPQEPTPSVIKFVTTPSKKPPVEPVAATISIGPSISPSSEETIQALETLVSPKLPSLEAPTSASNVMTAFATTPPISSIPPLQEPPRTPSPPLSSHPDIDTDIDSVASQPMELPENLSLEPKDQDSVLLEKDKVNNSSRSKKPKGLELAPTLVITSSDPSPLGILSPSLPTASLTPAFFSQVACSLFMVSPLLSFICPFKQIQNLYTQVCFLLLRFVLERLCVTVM
The experiment can be described thus: DAPPL (digital affinity profiling via proximity ligation, sequencing); 10 mM Tris-HCl pH 7.5, 50 mM NaCl, 1 mM DTT, 4% glycerol, room temperature, 30 min; GST-TFs on glutathione beads, 16-mer random dsDNA library, 0.1% formaldehyde crosslink after washing; high values mean tight binding. Conditions: protein: recombinant; tags: N-terminal GST; dsDNA, one strand shown. In short, it runs like this:
(§1)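 Binding signal is given per hexamer as its read frequency for a factor divided by its frequency in the tag-only sample. GST-fused human transcription factors were expressed in yeast, captured on glutathione beads, barcoded with DNA and pooled with that sample, then incubated with 200 nmole of a 16-mer random double-stranded DNA library in Tris/NaCl/DTT/glycerol buffer for 30 min at room temperature. The pools were then washed, crosslinked, proximity-ligated, amplified by PCR and sequenced on an Illumina NextSeq500.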
As to TTTGTG, the binding signal was 1.38 fold enrichment (6-mer frequency, TF over GST control). The same measure, in the same setting: the value for AATTCA was 1.26 fold enrichment (6-mer frequency, TF over GST control); that for TTGCTC was 1.16 fold enrichment (6-mer frequency, TF over GST control); that for CTAAAC was 1.26 fold enrichment (6-mer frequency, TF over GST control).

For TAGGCT, the binding signal is 1.13 fold enrichment (6-mer frequency, TF over GST control).

Take CCTCTG: the binding signal is 1.9 fold enrichment (6-mer frequency, TF over GST control).

For TGTCTA, the binding signal is 1.06 fold enrichment (6-mer frequency, TF over GST control). On to TTCACC, for which the binding signal is 1.36 fold enrichment (6-mer frequency, TF over GST control). Same read-out and setting: with ATCTAC the figure was 1.11 fold enrichment (6-mer frequency, TF over GST control). Still for that read-out and setting: with CACTAT the figure was 1.25 fold enrichment (6-mer frequency, TF over GST control).

Take TAATCC: the binding signal was 1.23 fold enrichment (6-mer frequency, TF over GST control). Turning to AAAGAT, the binding signal is 1.24 fold enrichment (6-mer frequency, TF over GST control). The same measure, in the same setting: with CGTCTT the figure was 1.21 fold enrichment (6-mer frequency, TF over GST control). On to ACTGAA, for which the binding signal was 1.16 fold enrichment (6-mer frequency, TF over GST control). As for CTCCGC, the binding signal was 1.39 fold enrichment (6-mer frequency, TF over GST control). Take CAACTC: the binding signal is 1.2 fold enrichment (6-mer frequency, TF over GST control).

As for TACAAT, the binding signal was 1.47 fold enrichment (6-mer frequency, TF over GST control).

On to CCATCT, for which the binding signal was 1.4 fold enrichment (6-mer frequency, TF over GST control). As to TCCCCG, the binding signal was 1.12 fold enrichment (6-mer frequency, TF over GST control).

Turning to ACTCTA, the binding signal was 1.43 fold enrichment (6-mer frequency, TF over GST control). CCCTCC: the binding signal is 1.38 fold enrichment (6-mer frequency, TF over GST control).

ATATTC: the binding signal is 1.31 fold enrichment (6-mer frequency, TF over GST control). On to CGCTTA, for which the binding signal is 1.32 fold enrichment (6-mer frequency, TF over GST control).

For the sequence ACGTTA, the binding signal is 1.03 fold enrichment (6-mer frequency, TF over GST control). Regarding GCCTTT, the binding signal was 1.32 fold enrichment (6-mer frequency, TF over GST control). Still for that read-out and setting: with TTCGAG the figure was 1.26 fold enrichment (6-mer frequency, TF over GST control); with CTGAGC, 1.14 fold enrichment (6-mer frequency, TF over GST control).

As to AATTCT, the binding signal is 1.29 fold enrichment (6-mer frequency, TF over GST control).

Turning to CCTGAA, the binding signal was 1.41 fold enrichment (6-mer frequency, TF over GST control). Take TAACTT: the binding signal was 1.32 fold enrichment (6-mer frequency, TF over GST control). Same read-out and setting: with CTCATC the figure was 1.32 fold enrichment (6-mer frequency, TF over GST control). Same read-out and setting: with TCTCAT the figure was 1.37 fold enrichment (6-mer frequency, TF over GST control); with TGATGA, 1.46 fold enrichment (6-mer frequency, TF over GST control).

Consider TTAAAT, for which the binding signal is 1.22 fold enrichment (6-mer frequency, TF over GST control). Same read-out and setting: the value for TTTCAA was 1.29 fold enrichment (6-mer frequency, TF over GST control); that for ATATGG was 1.36 fold enrichment (6-mer frequency, TF over GST control). In the case of ACTTGG, the binding signal was 1.28 fold enrichment (6-mer frequency, TF over GST control). Regarding CACATT, the binding signal was 1.13 fold enrichment (6-mer frequency, TF over GST control).

For the sequence TCCTGA, the binding signal is 1.29 fold enrichment (6-mer frequency, TF over GST control).

The target in another experiment is T2, ETV2 (Homo sapiens, UniProt O00321 1-342).
T2 sequence: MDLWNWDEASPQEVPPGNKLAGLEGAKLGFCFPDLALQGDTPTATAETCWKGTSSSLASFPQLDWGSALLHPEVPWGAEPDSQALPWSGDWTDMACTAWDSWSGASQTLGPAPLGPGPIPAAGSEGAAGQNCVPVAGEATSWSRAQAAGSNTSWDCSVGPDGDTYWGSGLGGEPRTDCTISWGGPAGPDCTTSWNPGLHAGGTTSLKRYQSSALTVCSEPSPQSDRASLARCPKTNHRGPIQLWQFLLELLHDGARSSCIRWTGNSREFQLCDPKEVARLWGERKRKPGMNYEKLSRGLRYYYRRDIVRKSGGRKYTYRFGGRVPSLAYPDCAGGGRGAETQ
The description is as above. Conditions: protein: recombinant; tags: N-terminal GST; dsDNA, one strand shown. In short, it runs like this:
as §1
In the case of TTTGTG, the binding signal is 1.25 fold enrichment (6-mer frequency, TF over GST control). On the same count and under the same terms, with AATTCA the figure was 1.36 fold enrichment (6-mer frequency, TF over GST control). Consider TTGCTC, for which the binding signal was 1.4 fold enrichment (6-mer frequency, TF over GST control). Take CTAAAC: the binding signal is 1.33 fold enrichment (6-mer frequency, TF over GST control). On the same count and under the same terms, the value for TAGGCT was 1.09 fold enrichment (6-mer frequency, TF over GST control); that for CCTCTG was 1.5 fold enrichment (6-mer frequency, TF over GST control). With TGTCTA, the binding signal is 1.34 fold enrichment (6-mer frequency, TF over GST control). Same read-out and setting: the value for TTCACC was 1.36 fold enrichment (6-mer frequency, TF over GST control); that for ATCTAC was 1.29 fold enrichment (6-mer frequency, TF over GST control). As to CACTAT, the binding signal was 1.09 fold enrichment (6-mer frequency, TF over GST control). In the case of TAATCC, the binding signal was 1.2 fold enrichment (6-mer frequency, TF over GST control). On the same count and under the same terms, the value for AAAGAT was 1.17 fold enrichment (6-mer frequency, TF over GST control). As to CGTCTT, the binding signal is 1.29 fold enrichment (6-mer frequency, TF over GST control). ACTGAA: the binding signal was 1.05 fold enrichment (6-mer frequency, TF over GST control).

Regarding CTCCGC, the binding signal is 1.57 fold enrichment (6-mer frequency, TF over GST control). Take CAACTC: the binding signal is 1.3 fold enrichment (6-mer frequency, TF over GST control). For the sequence TACAAT, the binding signal was 1.31 fold enrichment (6-mer frequency, TF over GST control). The same measure, in the same setting: the value for CCATCT was 1.39 fold enrichment (6-mer frequency, TF over GST control); that for TCCCCG was 1.26 fold enrichment (6-mer frequency, TF over GST control).

The values above are taken from paper PMC7862700, “An all-to-all approach to the identification of sequence-specific readers for epigenetic DNA modifications on cytosine”.
